“And” between values parts separate entries of the source, which are not always exact repeats. Identical values can stand only once. The source made the active and inactive calls. Unless noted, calls come from the whole dose curve; as a rule, active = well fitted curve in the direction sought with a large enough effect in the repeat runs; inconclusive = weak or mixed curves; inactive = no such curve, though single readings can be large; an effect the other way counts as inactive or inconclusive.
Experiments:
[1] = qHTS assay to test for compound auto fluorescence at 535 nm (green) in HEK293 cells (AID 720680)
[2] = qHTS assay to test for compound auto fluorescence at 460 nm (blue) in HEK293 cell free culture (AID 720681)
In short: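 Test compounds were pinned into cell-free culture medium (DMEM with 10% FBS) and fluorescence was read directly at Ex/Em 405/460 nm. Signals were expressed as fluorescence equivalents of triamterene, with DMSO vehicle as control.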

[3] = qHTS assay to test for compound auto fluorescence at 535 nm (green) in HEK293 cell free culture (AID 720682)
In short: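 Compounds were pin-transferred into cell-free DMEM with 10% FBS, and green fluorescence was read at excitation 485 nm and emission 535 nm. Intensities were expressed as fluorescein-equivalent values.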

[4] = qHTS assay to test for compound auto fluorescence at 590 nm (red) in HEK293 cell free culture (AID 720683)
In short: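 Tox21 10K library compounds were pinned into cell-free DMEM with 10% FBS and fluorescence was read at excitation 540 nm. Activity is expressed as Rose Bengal sodium equivalency.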

[5] = qHTS assay to test for compound auto fluorescence at 590 nm (red) in HepG2 cell free culture (AID 720684)
In short: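 Readout: intrinsic compound fluorescence at 590 nm emission after 540 nm excitation, scaled to Rose Bengal sodium. Matrix was cell-free MEM with 10% FBS; DMSO vehicle wells served as control.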

[6] = qHTS assay to test for compound auto fluorescence at 460 nm (blue) in HepG2 cell free culture (AID 720685)
In short: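 Cell-free plates of MEM plus 10% FBS received 23 nL compound or DMSO vehicle; blue-channel (405/460 nm) intensity scored against triamterene as reference fluorophore.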

[7] = qHTS assay to test for compound auto fluorescence at 535 nm (green) in HepG2 cell free culture (AID 720686)
[8] = qHTS assay to test for compound auto fluorescence at 460 nm (blue) in HepG2 cells (AID 720687)
In short: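 Cells (2,000/well in MEM with 10% FBS) attached overnight at 37 C, then were exposed to compound or DMSO for 1 hr at 37 C, 5% CO2. Fluorescence read at Ex/Em 405/460 nm, expressed as triamterene-equivalent signal.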

[9] = target: Glucocorticoid receptor (Homo sapiens) (UniProt P04150); test: qHTS assay to identify small molecule agonists of the glucocorticoid receptor (GR) signaling pathway (AID 720691; active = well fitted activation curve with a large enough effect in the signal ratio in the repeat runs, not every such curve was filed as active; inconclusive = weak or mixed curves, or effect the other way; inactive = no such curve, though single readings can be large or run the other way; the % refers to the signal ratio; note: potency is the fitted concentration of half-maximal effect)
In short: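 Compounds in DMSO, alongside positive controls, were added to GR-bla HeLa reporter cells and incubated 18 h at 37 C; GRE-driven beta-lactamase was detected by fluorescence after 2 h with FRET substrate at room temperature.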

[10] = qHTS assay to identify small molecule antagonists of the glucocorticoid receptor (GR) signaling pathway - cell viability counter screen (AID 720693); note: nearly all actives have a fitted effect of over 55% in size
[11] = qHTS assay for identifying genotoxic compounds that show differential cytotoxicity against isogenic chicken DT40 cell lines with known DNA damage response pathways - Rad54/Ku70 mutant cell line (AID 743015); note: nearly all actives have a fitted effect of over 60% in size; note: potency is the fitted concentration of half-maximal effect
[12] = qHTS assay to identify small molecule antagonists of the androgen receptor (AR) signaling pathway - cell viability counter screen (AID 743033; note: nearly all actives have a fitted effect of over 45% in size)
[13] = qHTS assay to identify small molecule antagonists of the androgen receptor (AR) signaling pathway using the MDA cell line - cell viability counter screen (AID 743041; note: nearly all actives have a fitted effect of over 45% in size)
In short: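 qHTS viability read-out; MDA-kb2 AR-luc; R1881-stimulated; 16 h exposure at 37C, 0% CO2; CellTiter-Fluor, 30 min; fluorescence intensity.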

[14] = qHTS assay for identifying genotoxic compounds that show differential cytotoxicity against isogenic chicken DT40 cell lines with known DNA damage response pathways - Rev3 mutant cell line (AID 743014); note: nearly all actives have a fitted effect of over 55% in size; note: potency is the fitted concentration of half-maximal effect
[15] = target: Glucocorticoid receptor (Homo sapiens) (UniProt P04150); test: qHTS assay to identify small molecule antagonists of the glucocorticoid receptor (GR) signaling pathway (AID 720692; active = well fitted inhibition curve with a large enough effect in the signal ratio in the repeat runs, not every such curve was filed as active; inconclusive = weak or mixed curves, or effect the other way; inactive = no such curve, though single readings can be large or run the other way; the % refers to the signal ratio)
In short: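 In a 1536-well cell format, compounds were added 4 h after seeding GR-bla HeLa cells, together with dexamethasone at 5 nM final; reporter activity was measured by FRET-substrate fluorescence following 18 h at 37 C.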

[16] = qHTS assay for identifying genotoxic compounds that show differential cytotoxicity against isogenic chicken DT40 cell lines with known DNA damage response pathways - wild type cell line (AID 743012); note: nearly all actives have a fitted effect of over 60% in size; note: potency is the fitted concentration of half-maximal effect
In short: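 Viability of DNA repair-proficient chicken DT40 cells was assessed by CellTiter-Glo luminescence following 40 h compound exposure at 37 C/5% CO2.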

[17] = target: Androgen receptor (Homo sapiens) (UniProt P10275); test: qHTS assay to identify small molecule antagonists of the androgen receptor (AR) signaling pathway (AID 743035; active = well fitted inhibition curve with a large enough effect in the signal ratio in the repeat runs, not every such curve was filed as active; inconclusive = weak or mixed curves, or effect the other way; inactive = no such curve, though single readings can be large or run the other way; the % refers to the signal ratio; note: potency is the fitted concentration of half-maximal effect)
In short: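 Reporter HEK293 cells were exposed to compounds and R1881 overnight (16 h, 37C); beta-lactamase activity was then quantified by FRET fluorescence.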

[18] = target: Androgen receptor (Homo sapiens) (UniProt P10275); test: qHTS assay to identify small molecule agonists of the androgen receptor (AR) signaling pathway (AID 743036; active = well fitted activation curve with a large enough effect in the signal ratio in the repeat runs, with a control signal flat, not every such curve was filed as active; inconclusive = weak or mixed curves, or effect the other way; inactive = no such curve, though single readings can be large or run the other way; the % refers to the signal ratio)
In short: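 Activation was read as beta-lactamase FRET signal from LiveBLAzer B/G substrate, added for 2 h at room temperature. Before that, GeneBLAzer AR-UAS-bla GripTite (HEK293) cells had 16 h compound exposure at 37C.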

[19] = target: Androgen receptor (Homo sapiens) (UniProt P10275); test: qHTS assay to identify small molecule agonists of the androgen receptor (AR) signaling pathway using the MDA cell line (AID 743040; note: nearly all actives have a fitted effect of over 20% in size; note: potency is the fitted concentration of half-maximal effect)
In short: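 Agonist activity is measured as luciferase luminescence in human MDA-kb2 cells whose MMTV reporter responds to both AR and GR. Compounds in DMSO incubate 16 h at 37C, 0% CO2, and ONE-Glo is read after 30 min.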

[20] = target: Androgen receptor (Homo sapiens) (UniProt P10275); test: qHTS assay to identify small molecule antagonists of the androgen receptor (AR) signaling pathway using the MDA cell line (AID 743042; note: nearly all actives have a fitted effect of over 55% in size)
In short: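 MDA-kb2 cells (human breast carcinoma, stably carrying an MMTV-luciferase reporter responsive to AR and GR) were plated at 3,000 cells/well and preincubated 5 hr at 37C, then given compound plus R1881 agonist for 16 h. ONE-Glo luminescence was read.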

Measured: Potency

Chain of Androgen receptor (Homo sapiens) (P10275 whole entry, looked up): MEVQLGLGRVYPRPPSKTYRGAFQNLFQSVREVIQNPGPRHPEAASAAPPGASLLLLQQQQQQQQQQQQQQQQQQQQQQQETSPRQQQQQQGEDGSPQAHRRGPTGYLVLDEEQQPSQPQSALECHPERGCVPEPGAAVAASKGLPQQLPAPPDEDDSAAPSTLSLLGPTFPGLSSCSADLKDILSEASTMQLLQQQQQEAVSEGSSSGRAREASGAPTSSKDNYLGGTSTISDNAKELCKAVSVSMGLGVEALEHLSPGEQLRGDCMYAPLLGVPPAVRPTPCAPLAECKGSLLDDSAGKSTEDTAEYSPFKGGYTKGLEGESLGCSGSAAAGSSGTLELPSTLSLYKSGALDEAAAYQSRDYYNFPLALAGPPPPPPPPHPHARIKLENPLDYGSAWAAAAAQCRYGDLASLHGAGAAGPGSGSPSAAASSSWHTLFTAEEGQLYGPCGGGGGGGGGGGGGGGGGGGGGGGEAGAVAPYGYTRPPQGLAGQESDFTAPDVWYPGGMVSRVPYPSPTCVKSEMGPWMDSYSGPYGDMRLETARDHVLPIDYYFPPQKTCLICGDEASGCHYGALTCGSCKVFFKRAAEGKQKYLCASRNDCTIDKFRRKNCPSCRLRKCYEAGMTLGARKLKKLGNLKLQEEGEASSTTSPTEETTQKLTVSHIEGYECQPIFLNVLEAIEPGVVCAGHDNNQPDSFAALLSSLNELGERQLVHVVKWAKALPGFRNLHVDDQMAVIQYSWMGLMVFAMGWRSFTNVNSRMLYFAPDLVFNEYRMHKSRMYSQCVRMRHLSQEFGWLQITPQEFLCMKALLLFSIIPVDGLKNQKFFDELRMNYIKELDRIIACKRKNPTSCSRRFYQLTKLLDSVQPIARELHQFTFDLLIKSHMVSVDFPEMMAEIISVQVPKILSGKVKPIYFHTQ
Chain of Glucocorticoid receptor (Homo sapiens) (P04150 whole entry, looked up): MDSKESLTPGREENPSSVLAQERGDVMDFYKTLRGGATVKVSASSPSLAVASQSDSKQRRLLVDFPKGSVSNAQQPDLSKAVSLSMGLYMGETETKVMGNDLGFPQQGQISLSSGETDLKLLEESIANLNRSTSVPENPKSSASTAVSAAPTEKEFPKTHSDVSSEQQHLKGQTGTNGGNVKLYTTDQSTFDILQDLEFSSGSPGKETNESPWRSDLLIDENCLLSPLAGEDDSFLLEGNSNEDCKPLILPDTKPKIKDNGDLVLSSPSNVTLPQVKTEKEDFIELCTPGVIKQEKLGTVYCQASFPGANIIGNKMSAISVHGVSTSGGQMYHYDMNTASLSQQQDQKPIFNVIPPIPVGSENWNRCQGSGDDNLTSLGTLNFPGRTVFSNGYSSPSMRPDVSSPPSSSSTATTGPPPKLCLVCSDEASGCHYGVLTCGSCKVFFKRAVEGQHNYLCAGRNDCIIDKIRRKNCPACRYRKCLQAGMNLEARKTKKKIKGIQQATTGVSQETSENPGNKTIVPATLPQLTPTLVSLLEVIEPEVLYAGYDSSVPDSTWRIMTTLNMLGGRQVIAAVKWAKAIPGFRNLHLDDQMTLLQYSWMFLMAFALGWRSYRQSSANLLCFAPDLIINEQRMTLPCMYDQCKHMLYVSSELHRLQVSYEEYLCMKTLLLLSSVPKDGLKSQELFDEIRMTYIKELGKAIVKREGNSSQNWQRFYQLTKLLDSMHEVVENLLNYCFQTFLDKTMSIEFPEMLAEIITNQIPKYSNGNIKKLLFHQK

CCOC(=O)Cn1c(=O)sc2cccc(Cl)c21
not listed: [14] | [15] | [16] | [17] | [18] | [19] | [20]
inactive: all other assays above

Cn1ccc2cc3c(cc21)CCN3C(=O)Nc1cccnc1
active: [14] 13.3 µM | [11] 26.6 µM
not listed: [15] | [16] | [17] | [18] | [19] | [20]
inactive: all other assays above

CC(=O)NC(Cc1ccccc1)C(=O)O (configuration not stated)
not listed: [10] | [14] | [17] | [18] | [19] | [20]
inactive: all other assays above

CCCCCCCCC=O
not listed: [10] | [13] | [14] | [17] | [18] | [19] | [20]
inactive: all other assays above

CSc1ccc(C=O)cc1
not listed: [10] | [17] | [18] | [19] | [20]
inactive: all other assays above

O=C1OC(=O)c2cc([N+](=O)[O-])ccc21
not listed: [10] | [14] | [17] | [18] | [19] | [20]
inactive: all other assays above

Fc1ccccc1-c1ccccc1
not listed: [10] | [17] | [18] | [19] | [20]
inactive: all other assays above

CCCCC1CCCCC(=O)O1 (configuration not stated)
not listed: [10] | [14] | [17] | [18] | [19] | [20]
inactive: all other assays above

CC(C)[C@H](N)C(=O)OCCOCn1cnc2c(=O)[nH]c(N)nc21
active: [16] 11.9 µM | [14] 23.7 µM | [11] 26.6 µM
not listed: [10] | [17] | [18] | [19] | [20]
inactive: all other assays above

c1ccc(SCCSc2ccccc2)cc1
not listed: [9] | [15]
inactive: all other assays above

CC(O)CN(CCCN(C)C)CCCN(C)C (configuration not stated)
not listed: [9] | [15] | [17] | [18] | [19] | [20]
inactive: all other assays above

CC(CCO)CCCC(C)(C)O (configuration not stated)
active: [14] 48.6 µM
not listed: [9] | [11] | [12] | [16] | [17] | [18] | [19] | [20]
inactive: all other assays above

NC(=O)CCCCC1CCSS1 (configuration not stated)
not listed: [9] | [14] | [16] | [17] | [18] | [19] | [20]
inactive: all other assays above

NC(=O)c1ncn([C@@H]2O[C@H](CO)[C@@H](O)[C@H]2O)c1O
not listed: [9] | [17] | [18] | [19] | [20]
inactive: all other assays above

CCN(CC)S(=O)(=O)c1ccc(C(=O)O)cc1
not listed: [9] | [14] | [17] | [18] | [19] | [20]
inactive: all other assays above

COC(=O)CCCC(=O)O
not listed: [9] | [15] | [17] | [18] | [19] | [20]
inactive: all other assays above

OCC(CO)(CO)COCC(CO)(CO)CO
not listed: [9] | [15] | [17] | [18] | [19] | [20]
inactive: all other assays above

COc1cccc(Br)c1
not listed: [9] | [15]
inactive: all other assays above

CC(C)COC(=O)C(C)C
not listed: [9] | [14] | [16] | [17] | [18] | [19] | [20]
inactive: all other assays above

COC(=O)CCCCCCCCC(=O)OC
not listed: [9] | [15] | [17] | [18] | [19] | [20]
inactive: all other assays above

NC1CCN(c2cccc(Cl)n2)CC1
not listed: [9] | [10] | [11] | [14] | [16]
inactive: all other assays above

OC1OC[C@@H](O)[C@H](O)[C@H]1O (some centres not stated)
not listed: [9] | [15] | [17] | [18] | [19] | [20]
inactive: all other assays above

C[C@H]1O[C@@H](n2cc(F)c(=O)[nH]c2=O)[C@H](O)[C@@H]1O
inactive: [1] | [2] | [3] | [4] | [5] | [6] | [7] | [8] | [15] | [13]
active: [16] 21.1 µM | [11] 23.7 µM

COC(C(=O)O)c1ccccc1 (configuration not stated)
not listed: [9] | [16] | [17] | [18] | [19] | [20]
inactive: all other assays above

Cc1cc(C)cc(OCC2CNC(=O)O2)c1 (configuration not stated)
not listed: [9] | [10] | [14] | [17] | [18] | [19] | [20]
inactive: all other assays above

COCc1ccc(COC)cc1
not listed: [9] | [15] | [17] | [18] | [19] | [20]
inactive: all other assays above

CC(C)(C)OC(=O)N1C[C@@H](F)C[C@H]1C(=O)O
not listed: [9] | [11] | [14] | [17] | [18] | [19] | [20]
inactive: all other assays above

CCn1cc(C(=O)O)c(=O)c2cc(F)c(N3CCN(C)CC3)cc21
not listed: [11] | [14] | [15] | [16] | [17] | [18] | [19] | [20]
inactive: all other assays above

CCN1CCN(c2cc3c(cc2F)c(=O)c(C(=O)O)cn3C2CC2)CC1
not listed: [9] | [11]
inactive: all other assays above

C#CC(O)C(CC)CCCC (configuration not stated)
not listed: [9] | [15]
inactive: all other assays above

CO
not listed: [9] | [15] | [17] | [18] | [19] | [20]
inactive: all other assays above

CC(C)=CCC/C(C)=C/C(=O)O
not listed: [9] | [10] | [17] | [18] | [19] | [20]
inactive: all other assays above

CCCC(=O)O[C@]1(C(=O)CCl)[C@@H](C)C[C@H]2[C@@H]3CCC4=CC(=O)C=C[C@]4(C)[C@@]3(F)C(=O)C[C@@]21C
active: [9] 0.0239 µM [inconclusive] | [14] 7.5 µM | [11] 13.3 µM | [17] 7.56 µM | [19] 0.006 µM
not listed: [10] | [13] | [15] | [16] | [18]
inactive: all other assays above

Nc1nc(F)nc2c1ncn2[C@@H]1O[C@H](CO)[C@@H](O)[C@@H]1O
active: [16] 841 nM and 1.68 µM | [14] 596 nM and 1.88 µM | [11] 1.33 µM and 2.66 µM
not listed: [9] | [17] | [18] | [19] | [20]
inactive: all other assays above

Source: PubChem BioAssay (Tox21)
